Source: PubChem BioAssay (several laboratories)
EBI2 antag: EBI2 receptor antagonists, beta-arrestin recruitment, primary screen, cell-based, luminescence, 7a,25-OHC stimulation, uHTS. G-protein coupled receptor 183 (Homo sapiens), P32249. 7a,25-OHC stimulated. inhibition, % at 5 µM. hit rate 0.81% among 360,000; in the data active = inhibition above about 38%;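 also: enzyme fragment complementation signal reports receptor beta-arrestin coupling in cells; 0% = agonist plus DMSO wells and 100% = wells without agonist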
AHR act: AHR activators, primary screen, cell-based, luminescence, luciferase reporter, human; AHR-responsive luciferase reporter cells; activation, % at 5 µM; hit rate 2.5% among 320,000; AID 2796, 2010; in the data active = activation above about 47%;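 also: 0% = vehicle wells and 100% = reference agonist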
SENP8 block-1: human SENP8 protease inhibitors, primary screen, biochemical, fluorescence, Nedd8 protein substrate, uHTS; inhibition, % at 20 µM; AID 602440, 2012; Sentrin-specific protease 8 (Homo sapiens), Q96LD8; hit rate 0.64% among 360,000; recombinant SENP8; in the data active = inhibition mostly above about 40%, no sharp cut-off; inactive = mostly below about 27%
Target sequence (Q96LD8 whole entry, looked up): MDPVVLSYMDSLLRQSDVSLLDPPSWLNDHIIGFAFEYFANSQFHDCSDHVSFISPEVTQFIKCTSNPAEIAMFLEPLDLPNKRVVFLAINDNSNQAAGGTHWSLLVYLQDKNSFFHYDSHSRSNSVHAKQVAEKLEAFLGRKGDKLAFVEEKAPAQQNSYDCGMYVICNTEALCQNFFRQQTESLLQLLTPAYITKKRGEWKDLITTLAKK
SENP6 block: SENP6 protease inhibitors, primary screen, biochemical, luminescence, uHTS. Sentrin-specific protease 6 (Homo sapiens), Q9GZR1. Recombinant SENP6 catalytic domain, aminoluciferin luminescence. inhibition, % at 10 µM. hit rate 1.8% among 330,000. AID 2599, 2010;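 active = inhibition above about 50% at the single tested dose, limit read from the data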;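 also: plate controls were DMSO wells with enzyme for no effect and DMSO wells lacking enzyme for full effect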
SENP8 block-2: SENP8 protease inhibitors, primary screen, biochemical, luminescence. Sentrin-specific protease 8 (Homo sapiens), Q96LD8. purified SENP8, Z-RLRGG-aminoluciferin cleavage. inhibition, % at 10 µM. hit rate 1.2% among 330,000; in the data active = inhibition above about 50%
SENP7 block: SENP7 protease inhibitors, primary screen, biochemical, luminescence, uHTS | Sentrin-specific protease 7 (Homo sapiens), Q9BQF6 | recombinant SENP7, Z-RLRGG-aminoluciferin luminescence, 40 min | inhibition, % at 5 µM | hit rate 1.5% among 330,000 | AID 434973, 2010;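 active = inhibition above about 50% at the single test dose, limit read from the data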;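 also: plate controls were DMSO with enzyme for no effect and no enzyme buffer wells for full effect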
Target sequence (Q9BQF6 706-1050 limits assumed): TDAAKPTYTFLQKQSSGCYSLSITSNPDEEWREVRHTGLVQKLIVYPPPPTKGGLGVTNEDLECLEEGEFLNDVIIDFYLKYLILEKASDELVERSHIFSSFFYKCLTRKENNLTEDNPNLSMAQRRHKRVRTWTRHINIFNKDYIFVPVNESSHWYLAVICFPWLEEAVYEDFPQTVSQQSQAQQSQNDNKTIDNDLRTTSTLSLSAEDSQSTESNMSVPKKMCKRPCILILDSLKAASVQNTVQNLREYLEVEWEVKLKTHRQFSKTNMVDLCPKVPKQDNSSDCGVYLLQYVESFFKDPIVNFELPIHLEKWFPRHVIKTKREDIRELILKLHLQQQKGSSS
EBI2 antag conf: EBI2 antagonist hit retest, beta-arrestin, confirmation, cell-based, single concentration, luminescence, 7a,25-OHC stimulation; shares compounds with EBI2 antag; 7a,25-OHC antagonism; inhibition, % at 5 µM; hit rate 29% among 2,400; AID 651997, 2013;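 active = inhibition of at least 50%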
EBI2 agonist: EBI2 agonist activity of antagonist hits, confirmation, counter-screen for EBI2 antagonist project, cell-based, single concentration, agonist mode, luminescence. shares compounds with EBI2 antag. EBI2-expressing cells, 60 min; 0% vehicle, 100% 7α,25-dihydroxycholesterol control. activation, % at 5 µM. 2,400 tested, under 10 active. AID 652000, 2013;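 active = activation of at least 50%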
bGal cs: E. coli beta-galactosidase enzyme inhibition, confirmation, counter-screen for EBI2 antagonist project, biochemical, luminescence, single concentration; shares compounds with EBI2 antag; purified beta-galactosidase, luminescent Galacton Star, 15 min; inhibition, % at 5 µM; hit rate 1% among 2,400;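 active = replicate-average signal at least 3 plate SD below neutral wells, shown as high inhibition, flagging enzyme-inhibiting false positives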;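 also: 0% = DMSO wells with enzyme and 100% = wells lacking enzyme; higher means stronger loss of beta-gal luminescence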
* = called active by the depositor; i = inactive; x = not tested or not shown. Compounds with a hit are over-represented: about 5% of the library has one in this group of screens.

SMILES | EBI2 antag | AHR act | SENP8 block-1 | SENP6 block | SENP8 block-2 | SENP7 block | EBI2 antag conf | EBI2 agonist | bGal cs
COc1ccc(-c2noc(N3CCC(C(=O)NCc4ccccc4Cl)CC3)n2)cc1 | 15 | 0 | 13 | -10 | 2 | 6 | x | x | x
Cc1cccc(CN2CCN(C3CN(Cc4cn(Cc5cccc(Cl)c5)nn4)S(=O)(=O)C3)CC2)c1 (stereo unspecified) | 4 | x | 23 | x | x | x | x | x | x
CCc1ccc(C(C)NC(=O)c2ncn[nH]2)cc1 (stereo unspecified) | -1 | 5 | 16 | 16 | 2 | 4 | x | x | x
CCOc1ccc(S(=O)(=O)N(C)c2ccc(OCC(=O)Nc3nccs3)cc2)cc1 | 9 | 6 | 6 | 8 | 1 | 5 | x | x | x
CS(=O)(=O)N(CC(=O)N1CCc2ccccc2C1)Cc1ccccc1 | 3 | -1 | 19 | -8 | -4 | 1 | x | x | x
O=C1C=C(/C=C/C2C=CC=CC2)C[C@@H](c2ccc(Cl)cc2)C1 (stereo partly specified) | 48* | 3 | 23 | 11 | 3 | 9 | 25 | -2 | -8
Cc1ccc(NS(=O)(=O)c2cc(C(=O)NCCSc3ccc(C)cc3)ccc2C)cc1 | 44* | 8 | 19 | -13 | -8 | -12 | 11 | -2 | -8
COc1ccc(-c2nc3c(c4nnc(SC(C)C(=O)Nc5ccc(C)cc5)n24)COC(C)(C)C3)cc1 (stereo unspecified) | 11 | 1 | -37 | -10 | -1 | 2 | x | x | x
O=C(CN1CCN(S(=O)(=O)c2ccc(Br)cc2)CC1)N/N=C/c1ccc(Br)s1 | 65* | -1 | 16 | 0 | 7 | 6 | 44 | -1 | -10
COc1ccc([C@H]2CC(=O)C=C(c3ccc4c(c3)sc3ccccc34)C2)cc1 | 55* | 3 | -41 | -12 | -1 | 9 | 19 | 1 | 9
CSc1ccc(C2=CC(=O)C[C@H](c3ccc4c(c3)OCO4)C2)cc1 | 41* | 6 | i | -14 | -5 | 0 | 28 | -1 | -4
O=C(COc1ccc(Cl)cc1)N1CCN(c2ccc([N+](=O)[O-])c(N3CCOCC3)c2)CC1 | 85* | 8 | 25 | -6 | -6 | 3 | 61* | 0 | 9
CN(C)C(=O)c1cccc(-c2cnc3c(NC=O)cc(-c4ccccc4Cl)cn23)c1 | 62* | x | -201 | x | x | x | 29 | 0 | 5
O=C(Nc1ccc(Oc2ccccc2)nc1)C1CCCCN1Cc1ccc(O)cc1 (stereo unspecified) | 86* | 8 | 1 | -7 | 0 | 0 | 55* | -1 | 4
COc1ccc(S(=O)(=O)N2CCCCC2)cc1NC(=O)Cc1cccc(C(F)(F)F)c1 | 1 | x | 9 | -12 | -7 | -12 | x | x | x
COc1ccc(-c2csc(N3CCSCC3)n2)cc1 | 14 | -2 | 11 | -30 | -4 | -2 | x | x | x
Cc1ccc(C(=O)N2CCN(S(=O)(=O)N3CCCCCC3)CC2)cc1 | 31 | 1 | 11 | -15 | -4 | -7 | x | x | x
COc1ccc(C(c2nnnn2-c2ccc(OC)cc2)N2CCN(C/C=C/c3ccccc3)CC2)cc1 (stereo unspecified) | 63* | x | 9 | x | x | x | 31 | -1 | -5
CC(C)(C)C1CCC(OC(=O)CN2CCCCC2)CC1 (stereo unspecified) | -2 | -5 | 9 | -4 | -6 | 2 | x | x | x
Cc1ccc(CNC(=O)C2CCN(S(=O)(=O)c3cccc4nonc34)CC2)cc1 | 49* | 0 | 8 | -7 | 4 | -1 | 24 | 0 | 7
CCOc1ccc(NC(=S)Nc2cc(-c3ccccc3)[nH]n2)cc1 | 42* | 78* | 7 | -7 | -4 | 3 | 19 | 0 | 6
CN1CCN(CCCNC(=O)Nc2ccc([N+](=O)[O-])cc2)CC1 | 6 | 0 | 17 | 1 | -2 | 2 | x | x | x
CCOC(=O)[C@]12CCCC=C1N(Cc1ccco1)C(=O)[C@H](CC(=O)NCCCOC)C2 | -7 | x | 2 | x | x | x | x | x | x
Cc1cccc(Oc2ncc(-c3ccc(Cl)cc3)cn2)c1C | 52* | -9 | 14 | -9 | -7 | 1 | 27 | 0 | 2
CCOC(=O)c1sc(NC(=S)NC(=O)c2ccc(OC)cc2)nc1C | -4 | 2 | 0 | -26 | -2 | -8 | x | x | x
SMILES | EBI2 antag | AHR act | SENP8 block-1 | SENP6 block | SENP8 block-2 | SENP7 block | EBI2 antag conf | EBI2 agonist | bGal cs
COc1ccc([N+](=O)[O-])cc1COc1cc(C)cc2oc(=O)cc(-c3ccccc3)c12 | 25 | 2 | -20 | -10 | -4 | 5 | x | x | x
CCOC(=O)C1CCCCN1C(=O)c1ccc2nc(Cc3ccc(OC)cc3)oc2c1 (stereo unspecified) | 61* | -1 | 6 | 5 | 3 | 4 | 49 | 0 | 3
COc1ccc(-c2nc(C(F)(F)F)c(OC)o2)cc1OC | -1 | -2 | -11 | -20 | -11 | -2 | x | x | x
COc1ccccc1C1CCN(C(=O)c2cnn(-c3ccccc3)c2C)CC1 | 54* | -4 | 27 | 3 | 2 | 5 | 20 | 2 | 7
O=C(CN1C(=O)C2CCCCC2C1=O)OCC(=O)c1ccc(Cl)s1 (stereo unspecified) | -10 | 3 | 30 | -8 | -2 | -10 | x | x | x
CC(=O)Nc1cccc(-c2cc(NC=O)c3ncc(-c4cccc(C(C)=O)c4)n3c2)c1 | 54* | x | -34 | x | x | x | 14 | -1 | -12
CCS(=O)(=O)c1ccc(C=NNc2nc3ccccc3o2)cc1 | 1 | x | -220 | x | x | x | x | x | x
Cc1cc(C)c2c(=O)n3c(nc2c1)C(Cc1ccccc1)NC(=O)c1cc2ccccc2cc1-3 (stereo unspecified) | 76* | x | -20 | x | x | x | 38 | -2 | -11
CC(=O)CCc1ccc(Oc2nc(-c3cccnc3)nc3ccccc23)cc1 | 54* | 4 | -146 | -1 | -3 | -2 | 25 | 1 | 3
Fc1ccc(Nc2ccc(-c3ccc(F)cc3)nn2)cc1 | 60* | -4 | -10 | -40 | -29 | -8 | 28 | -1 | -7
Cc1ccc(CNC(=O)C2CCN(S(=O)(=O)c3c(C)noc3C)CC2)cc1 | 47* | 2 | 18 | -4 | -6 | -4 | 18 | 1 | -10
CC(C)=CCC/C(C)=C/Cc1c(O)ccc(C(=O)/C=C/c2ccc(O)cc2)c1O | 43* | -2 | 12 | 36 | 20 | 20 | 49 | 1 | 3
